Bioassay records from PubChem.
Most compounds without a hit are left out; they make up all but 11% or so of the library.
HPGD inh: qHTS Assay for Inhibitors of HPGD (15-Hydroxyprostaglandin Dehydrogenase); Potency, µM, hits mostly inhibitors; AID 894, 2007; hit rate 4.3% among 150,000; purified HPGD, NADH fluorescence kinetic, PGE2 substrate
Target sequence (P15428 whole entry, looked up): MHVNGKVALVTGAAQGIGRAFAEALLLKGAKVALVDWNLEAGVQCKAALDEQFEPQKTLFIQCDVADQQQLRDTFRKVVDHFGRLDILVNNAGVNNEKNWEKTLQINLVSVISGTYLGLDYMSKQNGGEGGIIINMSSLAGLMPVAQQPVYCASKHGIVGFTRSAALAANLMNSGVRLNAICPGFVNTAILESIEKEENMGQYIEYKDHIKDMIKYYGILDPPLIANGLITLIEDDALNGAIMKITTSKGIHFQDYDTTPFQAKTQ
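NADH formation kinetics: reaction with 30 uM PGE2 and 1 mM NAD+ (final), 20 nM enzyme, Tris-HCl pH 8 with Tween 20, after 15 min compound preincubation at room temperature. Fluorescence change, last versus first of five reads.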
PNC inhibitor: High Content Assay for Compounds that inhibit the Assembly of the Perinucleolar Compartment; activity change (PNC), negative = inhibition, % at 10 µM; AID 2417, 2010; hit rate 3.1% among 140,000; PC3M PTB-GFP, PNC prevalence imaging, 16 h; stronger effect = lower value;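 active means readout at or below -70, meaning at least 70% loss of cells showing the perinucleolar compartment, a nuclear body marking cancer cells; inconclusive means readout between -30 and a set limit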
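Compounds are pinned in duplicate onto adhered PC3M cells stably expressing GFP-tagged PTB and incubated 16 h at 37 C. Cells are then fixed, nuclei stained with Hoechst, and PNC-positive cells counted.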
ALDH1A1 inh: qHTS Assay for Inhibitors of Aldehyde Dehydrogenase 1 (ALDH1A1); Purified ALDH1A1, NADH fluorescence, propionaldehyde substrate; Potency, µM (top dose mostly 75.3 µM), most hits filed as inhibitors; hit rate 7.3% among 220,000; AID 1030, 2008
Hits are given with their value; – = inactive; ? = inconclusive; · = no result given; [ ] = another dose, or the depositor's remark. Unless noted, the call rests on the fitted dose curve; in most records, active means well fitted inhibition curve with a large enough effect (not every such curve was filed as active); inconclusive means small, poorly fitted or top-dose-only effect, or another doubt; inactive means no such curve, though single readings can be large or run the other way.

SMILES	HPGD inh	PNC inhibitor	ALDH1A1 inh
Clc1ccc(OCc2nnc(SCc3nnc(-c4ccccc4)o3)o2)c(Cl)c1	7.9µM	?	?
Cc1nc(NCc2ccc3c(c2)OCO3)c2oc3ccccc3c2n1	–	–	?
O=C(CS(=O)Cc1ccccc1Cl)Nc1ccccc1Cl (centres undefined)	·	·	–
Cc1ccc(SCCC(=O)NCc2ccco2)cc1	28.2µM	–	–
COc1cc([C@H]2c3cc4c(cc3[C@@H](O[C@H]3O[C@H]5CO[C@@H](C)O[C@H]5[C@@H](O)[C@@H]3O)[C@@H]3COC(=O)[C@H]23)OCO4)cc(OC)c1O	–	·	–
CCn1c(CSc2nc3ccccc3s2)n[nH]c1=S	?	–	?
Cc1cccc(OCCCC(=O)NC(C)C)c1	–	-80	–
Cc1ccc(NNC2CC(=O)N(c3cccc(Cl)c3)C2=O)cc1 (centres undefined)	·	·	25µM
N#Cc1c(NC(=S)NC(=O)Cc2cccs2)sc2c1CCCCC2	–	–	4µM
COc1ccc(NC(=O)c2sc(SC)nc2N)cc1	–	–	–
O=[N+]([O-])c1ccc(Sc2cccc3cccnc23)c([N+](=O)[O-])c1	–	–	–
COc1cccc(NC(=O)Nc2ccccc2C(N)=O)c1	·	·	–
C[C@@H](CCC(=O)O)C(=O)O	–	·	–[13.5 µM]
Brc1ccc(-c2cnco2)cc1	·	·	–
CCCc1cc2c(=O)c(-c3ccc4c(c3)OCCO4)coc2cc1OS(C)(=O)=O	–	?	?
CCCc1nc2ccc(NC(=O)c3ccco3)cc2c(=O)n1Cc1ccc(Cl)cc1	–	–	–
C=C(C)COc1ccc(-c2[nH]ncc2-c2ccccc2OC)c(O)c1	–	–	25.1µM
COc1cc2[nH]c(=S)n(Cc3ccccc3)c(=O)c2cc1OC	·	·	4.5µM
Cc1oc(-c2ccccc2)cc1C(=O)Nc1cccc(/C=C/C(=O)O)c1	·	·	–
CCCN1C(=O)/C(=C/c2ccc(N3CCOCC3)cc2)NC1=S	·	·	6.31µM
O=C(OC1CCCCC1)c1ccc2c(c1)C1C=CCC1C(C(=O)O)N2 (centres undefined)	?	?	16µM
COc1ccc([N+](=O)[O-])cc1/C=N/Nc1nn[nH]n1	·	·	–
COc1cc(C(C)=O)ccc1OC(=O)c1cc2cccc(OC)c2oc1=O	·	·	–
O=C(OCCN=C1NS(=O)(=O)c2ccccc21)c1ccco1	·	·	–
COC(=O)c1ccccc1NC(=O)CN1CCC(NC(=O)c2ccccc2C)CC1	–	–	20µM
SMILES	HPGD inh	PNC inhibitor	ALDH1A1 inh
CCn1c(=S)[nH]c2c(c1=O)C(C)(C)Cc1ccccc1-2	·	·	–
Nc1nc(C(F)(F)F)cc(=O)n1N	·	·	–
CCOC(=O)c1sc2ncn(CC(=O)N(CC)CC)c(=O)c2c1C	–	–	?
CC(=O)NS(=O)(=O)c1ccc(NC(=O)c2ccc3c(c2)C(=O)N(CCC(C)C)C3=O)cc1	28µM	–	?
COc1ccc(NC2=CC(c3ccccc3)N(c3ccc(OC)cc3)C2=O)cc1 (centres undefined)	–	·	–
N/C(Cc1ccccc1)=N\OC(=O)c1cccc2ccccc12	2.5µM	?	–
Clc1ccccc1OCc1nn2c(-c3ccncc3)nnc2s1	3.98µM	–	?
CSc1ccccc1C(=O)N1CCc2ccccc2C1	·	·	–
CCC(C)N1C(=O)CN(C2CCCCCC2)C(=O)C1c1ccccc1F (centres undefined)	·	·	15.8µM
CC1CCN(CC[S-])CC1.O.O.[Cl][Pt]	–	·	–[13.5 µM]
CCCCc1ccc(NS(=O)(=O)c2cccs2)cc1	·	–	–
COc1cccc(NC(=O)NC(C)C2CC3CCC2C3)c1 (centres undefined)	·	·	5µM
O=[N+]([O-])c1ccc(NC2CCN(Cc3ccccc3)CC2)c([N+](=O)[O-])c1	·	·	–
CC(C)(C)c1ccc(CN2N=C(/C=C/c3ccccc3)CCC2=O)cc1	·	·	–
